{
  "source": "the supplement of paper PMC8728848",
  "test_in_all_cases": "glycan array binding signal (z-score within array); higher = stronger binding",
  "conditions_in_all_cases": "glycan notation: IUPAC condensed, linker removed; mutation: E321K",
  "key": {"[1]": {"target": "Fuc(a1-2)Gal(b1-4)[Fuc(a1-3)]GlcNAc", "in_short": "(§1)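 Negative Z-scores can be read as non-binding. The Z-score is calculated within each array and then averaged across arrays of one protein sequence at different concentrations or buffers and across linkers. Arrays, 3228 in all, were curated from the Consortium for Functional Glycomics database and kept only where the protein sequence was available.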"}, "[2]": {"target": "Fuc(a1-2)[GalNAc(a1-3)]Gal(b1-3)GlcNAc", "in_short": "as §1"}, "[3]": {"target": "Fuc(a1-2)[GalNAc(b1-3)]Gal", "in_short": "as §1"}, "Gal(a1-3)Gal": {"target": "Gal(a1-3)Gal", "in_short": "as §1"}, "Gal(a1-3)Gal(b1-4)GlcNAc": {"target": "Gal(a1-3)Gal(b1-4)GlcNAc", "in_short": "as §1"}, "[4]": {"target": "Gal(b1-4)GalNAc(a1-3)[Fuc(a1-2)]Gal(b1-4)GlcNAc", "in_short": "as §1"}, "Gal(b1-4)Glc": {"target": "Gal(b1-4)Glc", "in_short": "as §1"}, "[5]": {"target": "Gal(b1-4)GlcNAc(b1-3)Gal(b1-3)GlcNAc", "in_short": "as §1"}, "[6]": {"target": "Gal(b1-4)GlcNAc(b1-3)GalNAc", "in_short": "as §1"}, "[7]": {"target": "Gal(b1-4)GlcNAc(b1-6)[Gal(b1-3)]GalNAc", "in_short": "as §1"}, "Gal6S(b1-4)Glc6S": {"target": "Gal6S(b1-4)Glc6S", "in_short": "as §1"}, "[8]": {"target": "GlcNAc(b1-3)[GlcNAc(b1-6)]GalNAc", "in_short": "as §1"}, "GlcNAc(b1-4)GlcNAc": {"target": "GlcNAc(b1-4)GlcNAc", "in_short": "as §1"}, "[9]": {"target": "GlcNAc(b1-4)GlcNAc(b1-4)GlcNAc(b1-4)GlcNAc(b1-4)GlcNAc(b1-4)GlcNAc", "in_short": "as §1"}, "[10]": {"target": "Man(a1-2)Man(a1-2)Man(a1-6)[Man(a1-3)]Man", "in_short": "as §1"}, "[11]": {"target": "Neu5Ac(a2-3)Gal(b1-3)GalNAc6S", "in_short": "as §1"}, "[12]": {"target": "Neu5Ac(a2-3)Gal(b1-4)GlcNAc(b1-3)Gal(b1-3)GlcNAc", "in_short": "as §1"}, "[13]": {"target": "Neu5Ac(a2-3)Gal(b1-4)GlcNAc(b1-3)Gal(b1-4)[Fuc(a1-3)]GlcNAc", "in_short": "as §1"}, "[14]": {"target": "Neu5Ac(a2-3)Gal6S(b1-4)GlcNAc", "in_short": "as §1"}, "[15]": {"target": "Neu5Ac(a2-3)GalNAc(b1-4)GlcNAc", "in_short": "as §1"}, "[16]": {"target": "Neu5Ac(a2-6)Gal(b1-4)GlcNAc(b1-2)Man(a1-3)[GlcNAc(b1-2)Man(b1-4)GlcNAc(b1-2)Man(a1-6)]Man(b1-4)GlcNAc(b1-4)GlcNAc", "in_short": "as §1"}, "[17]": {"target": "Neu5Ac(a2-6)Gal(b1-4)GlcNAc(b1-3)Gal(b1-4)GlcNAc", "in_short": "as §1"}, "[18]": {"target": "Neu5Ac(a2-8)Neu5Ac(a2-8)Neu5Ac", "in_short": "as §1"}, "[19]": {"target": "Neu5Ac(a2-8)Neu5Ac(a2-8)Neu5Ac(a2-3)Gal(b1-4)Glc", "in_short": "as §1"}, "Neu5Ac(b2-6)GalNAc": {"target": "Neu5Ac(b2-6)GalNAc", "in_short": "as §1"}},
  "note": "This is one part of a sample in which the strongest signals are shown more often than they occur.",
  "data": [
    {"binder": "Surfactant Protein D (Human); Neck + Carbohydrate Recognition Domain (NCRD) (Homo sapiens) (protein) MLLFLLSALVLLTQPLGYLEAEMKTYSHRTMPSACTLVMCSSVESGLPGRDRDGREGPRGEKGDPGLPGAAGQAGMPGQAGPVGPKGDNGSVGEPGPKGDTGPSGPPGPPGVPGPAGREGALGKQGNIGPQGKPGPKGEAGPKGEVGAPGMQGSAGARGLAGPKGERGVPGERGVPGNTGAAGSAGAMGPQGSPGARGPPGLKGDKGIPGDKGAKGESGLPDVASLRQQVEALQGQVQHLQAAFSQYKKVELFPNGQSVGEKIFKTAQFVKPFTEAQLLCTQAGGQLASPRSAAENAALQQLVVAKNEAAFLSMTDSKTEGKFTYPTGESLVYSNWAPGKPNDDGGSEDCVEIFTNGKWNDRACGEKRLVVCEF", "values": [
      {"measurement": "glycan array binding signal (z-score)", "setting": "[1]", "result": -0.011},
      {"measurement": "glycan array binding signal (z-score)", "setting": "[2]", "result": -0.437},
      {"measurement": "glycan array binding signal (z-score)", "setting": "[3]", "result": -0.418},
      {"measurement": "glycan array binding signal (z-score)", "setting": "Gal(a1-3)Gal", "result": -0.277},
      {"measurement": "glycan array binding signal (z-score)", "setting": "Gal(a1-3)Gal(b1-4)GlcNAc", "result": 0.494},
      {"measurement": "glycan array binding signal (z-score)", "setting": "[4]", "result": -0.87},
      {"measurement": "glycan array binding signal (z-score)", "setting": "Gal(b1-4)Glc", "result": -0.968},
      {"measurement": "glycan array binding signal (z-score)", "setting": "[5]", "result": -0.871},
      {"measurement": "glycan array binding signal (z-score)", "setting": "[6]", "result": -0.758},
      {"measurement": "glycan array binding signal (z-score)", "setting": "[7]", "result": -0.831},
      {"measurement": "glycan array binding signal (z-score)", "setting": "Gal6S(b1-4)Glc6S", "result": 2.78},
      {"measurement": "glycan array binding signal (z-score)", "setting": "[8]", "result": -0.62},
      {"measurement": "glycan array binding signal (z-score)", "setting": "GlcNAc(b1-4)GlcNAc", "result": 2.94},
      {"measurement": "glycan array binding signal (z-score)", "setting": "[9]", "result": -0.106},
      {"measurement": "glycan array binding signal (z-score)", "setting": "[10]", "result": 0},
      {"measurement": "glycan array binding signal (z-score)", "setting": "[11]", "result": 0.404},
      {"measurement": "glycan array binding signal (z-score)", "setting": "[12]", "result": -0.578},
      {"measurement": "glycan array binding signal (z-score)", "setting": "[13]", "result": 0.062},
      {"measurement": "glycan array binding signal (z-score)", "setting": "[14]", "result": 0.549},
      {"measurement": "glycan array binding signal (z-score)", "setting": "[15]", "result": 3.92},
      {"measurement": "glycan array binding signal (z-score)", "setting": "[16]", "result": 5.34},
      {"measurement": "glycan array binding signal (z-score)", "setting": "[17]", "result": -0.587},
      {"measurement": "glycan array binding signal (z-score)", "setting": "[18]", "result": -0.381},
      {"measurement": "glycan array binding signal (z-score)", "setting": "[19]", "result": -0.475},
      {"measurement": "glycan array binding signal (z-score)", "setting": "Neu5Ac(b2-6)GalNAc", "result": 3.67}
    ]}
  ]
}
